GALR2 ag: agonists of human galanin receptor 2 (GALR2). O43603. GALR2-expressing cells, agonist activation read-out. activation, % (test concentration not listed). 140,000 compounds, 0.48% hits. AID 803; in the data active means activation above about 5%, passing the limit was not always enough;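 further: 0% = vehicle buffer wells and 100% = reference agonist at full effect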
GALR2 antag: antagonists of human galanin receptor 2 (GALR2) | O43603 | GALR2-expressing cells, antagonist mode | inhibition, % at 4 µM | 140,000 compounds, 0.39% hits | AID 828; in the data active means inhibition above about 27%;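 further: cells stimulated with galanin 1-16 at roughly its EC80; 0% = agonist challenge control and 100% = basal control without agonist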
S1P2 antag: blocks the human S1P2 receptor; inhibition, % at 5 µM; cell-based S1P2 antagonist assay, inhibition at 5 uM; 97,000 compounds, 0.21% hits; O95136; in the data active means inhibition above about 45%;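 further: CRE beta-lactamase reporter cells expressing human S1P2 stimulated with S1P; 0% = agonist at EC80 alone and 100% = agonist plus reference antagonist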
Target sequence (O95136 whole entry, looked up): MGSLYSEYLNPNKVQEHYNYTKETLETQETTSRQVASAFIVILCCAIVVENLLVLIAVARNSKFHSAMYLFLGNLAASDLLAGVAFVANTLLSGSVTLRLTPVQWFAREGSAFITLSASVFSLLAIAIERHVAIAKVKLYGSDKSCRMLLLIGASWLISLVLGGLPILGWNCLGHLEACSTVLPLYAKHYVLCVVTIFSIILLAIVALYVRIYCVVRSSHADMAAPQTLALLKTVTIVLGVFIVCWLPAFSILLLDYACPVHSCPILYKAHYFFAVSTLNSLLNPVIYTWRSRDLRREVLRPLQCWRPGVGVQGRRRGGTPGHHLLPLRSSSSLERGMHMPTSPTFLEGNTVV
S1P2 agonist: agonists of human S1P2 receptor; 97,000 compounds, 0.46% hits; activation, % at 4.5 µM; S1P2-expressing cell line, agonist reporter read-out; in the data active means activation above about 16%;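 further: 0% = vehicle low control and 100% = maximal reference agonist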
* = called active by the depositor; nt = no result shown. This is a sample that favours compounds with a hit; in the whole collection about 1.1% have one here.

SMILES | GALR2 ag | GALR2 antag | S1P2 antag | S1P2 agonist
CN(C)c1ccc(/C=N/NC(=O)CN(c2ccccc2Cl)S(C)(=O)=O)cc1Br | 0 | 2 | -44 | 17*
Cn1nc(Oc2nc(N3CCOCC3)nc(N3CCOCC3)n2)ccc1=O | -1 | -4 | -4 | -2
O=C(CSC1=NCCS1)Nc1ccnc2ccccc12 | -2 | 35* | nt | nt
O=C(COc1ccc(Cl)cc1Br)NNC(=O)C(=O)N1CCCCC1 | 21* | 3 | -12 | -5
CCOC(=O)c1cc(-c2ccccc2)sc1NC(=O)C(C)N1C(=O)c2ccccc2C1=O (stereo unspecified) | 0 | -2 | nt | nt
CONc1nc(NC(C)(C)C)nc(OCC#N)n1 | -1 | 4 | nt | nt
COc1ccc(-c2cc(=O)oc3cc(OCc4nn[nH]n4)ccc23)cc1 | 0 | 2 | 10 | 0
C=CCn1c(SCC(=O)NC(=O)NCc2ccco2)nc2sc(C)c(C)c2c1=O | 6.2* | -8 | -25 | -1
Cc1ccc(-c2nnc3c4ccccc4c(C)nn23)cc1S(=O)(=O)N1CCN(CCO)CC1 | 1 | -3 | -41 | 17*
Cc1ccnc(SCC(=O)Nc2sc3c(c2C#N)CCCC3)n1 | -2 | 22 | 47* | -5
Cc1ccc(NC(=O)Cc2nn(C)c(=O)c3ccccc23)cc1F | 0 | 21 | 67* | -3
CC(=O)C1=C(O)C(=O)N(CC#N)C1c1cccs1 (stereo unspecified) | -1 | -4 | 15 | 37*
FC(F)(F)c1cccc(N2CCN(CC3CC=CCC3)CC2)c1 (stereo unspecified) | -1 | -10 | 0 | -1
O=C(CCC(=O)c1cccs1)Nc1ccc(F)c(F)c1F | 0 | -15 | -5 | -5
COC(=O)c1ccc2c(c1)C(C)(C)C(/C=C/c1ccc(OC)c(OC)c1OC)=[N+]2C | 0 | -7 | 48* | -10
CCOc1ccc(C2NC(=O)C(C#N)=C(S)N2c2ccc(C)cc2)cc1OC (stereo unspecified) | 1 | -10 | -28 | -1
COc1cc2c(cc1OC)-c1cc(OCc3cccnc3)nc(=O)n1CC2 | -1 | 2 | -36 | 23*
COc1ccc2cc(CN(Cc3cccnc3)S(=O)(=O)c3ccccc3)c(=O)[nH]c2c1 | -1 | 8 | 22 | -7
CC(=O)c1nn(-c2cccc(Br)c2)cc1C(=O)c1ccc(Cl)cc1 | 7.5* | -10 | nt | nt
COc1ccc(S(=O)(=O)n2nc(-c3cc(OC)c(OC)c(OC)c3)cc2N)cc1OC | 0 | 9 | nt | nt
COc1cc2nc(SCc3ccc(C(F)(F)F)cc3)n(Cc3cccs3)c(=N)c2cc1OC | -2 | 2 | 10 | 16*
O=C(CSc1nnc(-c2cccs2)n1-c1cccc(Cl)c1)c1cccc2c1OCCO2 | -2 | 5 | 6 | -7
COc1ccc(OC)c(C2=Nn3c(nnc3-c3cc(OC)c(OC)c(OC)c3)SC2)c1 | 1 | 13 | -25 | 40*
CSc1cc(-c2ccc(Cl)cc2)n(Cc2ccccc2)c(=O)c1C#N | 438* | -3 | -19 | -8
CCOC(=O)c1cc2c(=O)n3ccccc3nc2n(CC2CCCO2)c1=NC(C)=O (stereo unspecified) | 24* | -20 | -46 | 26*
SMILES | GALR2 ag | GALR2 antag | S1P2 antag | S1P2 agonist
Cc1noc(C)c1COC(=O)Cc1ccc(Cl)c(Cl)c1 | -2 | -1 | 17 | -3
CCCCCOP(=O)(OCCCCC)C1(NS(=O)(=O)c2ccccc2)C=CC(=O)c2ccccc21 (stereo unspecified) | -1 | -1 | 9 | -9
Cc1ccc(C(=O)NNC(=O)CSc2nnc3c(n2)[nH]c2ccc(C)cc23)cc1 | -1 | -7 | 4 | -9
Cc1nn(-c2ccc(F)cc2)c2sc(C(=O)N3CCCCCC3)cc12 | 1 | -21 | -26 | 30*
COc1cccc(-c2nnc3n2N=C(C(C)(C)C)CS3)c1 | -2 | 20 | 98* | -8
COc1ccccc1-c1nnc2n1N=C(C(C)(C)C)CS2 | 0 | -7 | 0 | -5
Cc1ccc(C(=O)COC(=O)c2ccc(-c3cnc4ccccc4n3)cc2)cc1C | 0 | -9 | nt | nt
COc1ccc(CCn2c(N)c(C#N)c3nc4ccccc4nc32)cc1OC | 1 | -7 | 1 | 2
CCn1c(C)nc2cc(C(=O)OC(C(F)(F)C(F)F)C(F)(F)C(F)F)ccc21 | 0 | 7 | 70* | -9
CCc1ccc(CNCCNCC(C)O)cc1 (stereo unspecified) | -2 | 3 | -4 | -6
Clc1ccc(N2N=C(c3cccs3)CC2c2ccco2)cc1 (stereo unspecified) | 70* | -5 | -78 | 102*
Cc1cc(C)n(-c2nc(Nc3ccccc3C)nc(-n3nc(C)cc3C)n2)n1 | 1 | 12 | 37 | -9
CC(=O)c1cc2c(cc1NC(=O)c1cc(C)nn1-c1ccccc1)OCO2 | 15* | 9 | nt | nt
CCN(CC(N)=O)S(=O)(=O)c1ccc(Br)cc1 | -2 | -6 | -20 | -3
Cc1cccc2sc(NNC(=O)c3ccc(S(=O)(=O)N4CCc5ccccc5C4)cc3)nc12 | -1 | 8 | nt | nt
CN(C)CC(O)COc1cc2ccccc2cc1C(=O)N1CCCCC1 (stereo unspecified) | -1 | -6 | 11 | 0
COc1ccc(CCN2CC(C#N)=C3c4cc(OC)c(OC)cc4CCN3C2)cc1OC | -1 | -3 | -37 | 24*
COC(=O)CCC/C=C1\SC[C@@H](NC(=O)c2ccccc2)C1NC(C)=O (stereo partly specified) | -3 | 7 | nt | nt
CN(C)c1ccc(NC(=O)c2cccc(N3C(=O)C4C5C=CC(C5)C4C3=O)c2)cc1 (stereo unspecified) | -3 | 47* | -2 | -4
Cc1ccc(Cn2cccc(-c3nc4ccccc4s3)c2=O)cc1 | 65* | -18 | -71 | 77*
COc1ccc(-c2cn(-c3ccc(C)cc3)c(=O)n2CC(=O)Nc2cccc(F)c2)cc1 | 15* | -20 | -19 | -5
O=C1c2cnc3nc(SCc4ccc(Cl)cc4)nn3c2CC2c3ccccc3CCN12 (stereo unspecified) | 4 | 8 | -18 | 22*
CCOC(=O)c1c(C)n(C)c2ccc(OC(=O)c3ccco3)cc12 | 0 | 7 | -6 | -6
Cc1cc(Br)ccc1OCCCCNCCO | -5 | 9 | 30 | 69*
Cc1cccc(NC(=O)CSc2ncnc3c2oc2ccccc23)c1 | -2 | 6 | -33 | -3
SMILES | GALR2 ag | GALR2 antag | S1P2 antag | S1P2 agonist
O=C(OCCN1C(=O)c2ccccc2C1=O)c1cc(S(=O)(=O)N2CCOCC2)ccc1F | -2 | 1 | -28 | 18*
Cc1cccc2sc(NNC(=O)c3ccc(S(=O)(=O)N4CCCC(C)C4)cc3)nc12 (stereo unspecified) | 5.2* | -1 | nt | nt
O=C(Nc1cccc(Cl)c1Cl)c1cc(S(=O)(=O)NCCc2ccccc2)ccc1F | -1 | -8 | nt | nt
CCCNC(=O)c1c(N)n(-c2ccc3c(c2)OCO3)c2nc3ccccc3nc12 | 0 | -2 | 14 | 0
Cc1ccc(-c2nc(CSCC(=O)NCCN3CCN(Cc4ccccc4)CC3)c(C)o2)cc1 | -2 | 10 | 47* | -6
COc1ccccc1-c1c(C#N)c(N)nc2c1CCc1ccccc1-2 | 5.7* | 12 | nt | nt
Cc1nn(C)c(Oc2ccc(Cl)cc2)c1C(=O)Nc1ccc(F)cc1F | -2 | 12 | -18 | -2
CCOC(=O)C(=Cc1ccc(F)cc1)C(=O)OCC | 0 | 17 | 39 | -5
Cc1cc(C)c(S(=O)(=O)N(C)CC(=O)NC2CCCC2)c(C)c1 | -2 | -5 | -9 | -1
